# According to the supplement of paper PMC10338343:
# ± gives the standard deviation. Whole data set: some 8,200 sequences, median “pre-steady-state target cleavage rate” near 0.024, cut for the highest 2% near 1.3. What follows is part of a selection rich in the highest values, with near analogues and random picks from the rest.
# Tested on: MIWI (PIWIL1) piRISC loaded with L1MC piRNA (30 nt)
# Assay: pre-steady-state target cleavage rate (min^-1); MIWI and MILI are mouse PIWI proteins and EfPiwi is from a freshwater sponge; tags in brackets are library labels; higher = faster piRNA-guided slicing of the target
# Settings: guide: L1MC piRNA 5'p-UAACUAAAUACUAUGCAAGCUGUAGGUCCU
# Description: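 Cleave-'n-Seq: a library of target RNAs (target site embedded in constant flanks, ACAGCATTCCGCGTTAGTGATATCCG... 5' flank; DNA-blocked outside the site) at 0.1 nM was incubated with 1 nM active mouse MILI or MIWI piRISC (synthetic 5'-monophosphorylated piRNA guide) with or without 500 nM mouse GTSF1 at 33 °C for 1 min to 16 h. Uncleaved targets were sequenced and normalised to non-target controls, and the pooled three trials were fitted to a burst-and-steady-state model to give the pre-steady-state cleavage rate (min^-1; k3 is constrained to at most 1e-4). Sequence is the target site only; target names encode pairing extent (gX:gY) and contiguous / 1-mismatch / 2-mismatch / bulge geometry. Fits with R² ≤ 0 are excluded.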
# [1] = auxiliary factor: 500 nM mouse GTSF1
# [2] = auxiliary factor: none (no GTSF1)
Sequence,pre-steady-state target cleavage rate [1],pre-steady-state target cleavage rate [2]
UCCUCCUUCAGCUAGCAUAGUAUUUAGUUA,0.78 ± 0.032,0.0147 ± 0.0034
UCCUGGUACACGUUGCAUAGUAUUUAGUAA,0.178 ± 0.041,
UCCUCCUACAGCAUGGAUAGUAUUUAGUUA,1.38 ± 0.067,0.0219 ± 0.0037
UCCUGCAACAGCUUGCAUAGAAUUUAGUUA,0.492 ± 0.048,0.0261 ± 0.0079
UCCUGGAACAGUUGCAUAGUAUUUAGUUA,0.337 ± 0.022,0.00545 ± 0.0021
UCCAUCCUACAGCUUGCAUAGUAUUUAGUUA,0.558 ± 0.029,0.0561 ± 0.0096
AGGACCUACAGCUAGGAUAGUAUUUAGUUA,1.09 ± 0.06,0.0102 ± 0.0018
UCCUGGAACAGCUUGCAUAUAUUUAGUUA,0.0784 ± 0.011,0.0034 ± 0.0028
AGGAACUACAGCUUGCAUAGUAUUUAGUUA,1.3 ± 0.041,0.0918 ± 0.016
UCCUCCUUCUGCUUGCAUAGUAUUUAGUUA,1.18 ± 0.038,0.0546 ± 0.0091
UCCAUCUACAGCUUGCAUAGUAUUUAGUUA,0.731 ± 0.031,0.0538 ± 0.0076
UCCUGGAACUGCAUGCAUAGUAUUUAGUUA,0.442 ± 0.035,0.00687 ± 0.0019
UCCUGGUUCAGCUUGCAUAGUUUUUAGUUA,0.242 ± 0.031,0.0386 ± 0.0094
UCGACCUACUGCUUGCAUAGUAUUUACUUA,0.278 ± 0.017,0.0322 ± 0.0038
AGGACCUACAGCUUUGCAUAGUAUUUAGUUA,1.2 ± 0.066,0.0552 ± 0.012
UGUACCUACAGCUUGCAUAGUAUUUAGUUA,1.34 ± 0.049,0.0875 ± 0.013
UCCUGGAUGUGCUUGCAUAGUAUUCUAGUUA,0.211 ± 0.037,0.0155 ± 0.0049
AGGACCUUCAGCUUGCAUAGUAUAUAGUUA,0.827 ± 0.057,0.0427 ± 0.009
UGGACCUACACCUUGCAUAGUAUUUAGUUA,1.23 ± 0.045,0.0585 ± 0.0088
UGGAGCCUACAGCUUGCAUAGUAUUUAGUUA,1.41 ± 0.1,0.0757 ± 0.013

Sequence,pre-steady-state target cleavage rate [1],pre-steady-state target cleavage rate [2]
UGGACCUACAGCGUGCAUAGUAUUUAGUUA,1.43 ± 0.065,0.0647 ± 0.013
UGGAGCUACAGCAUGCAUAGUAUUUAGUUA,1.14 ± 0.042,0.0429 ± 0.0078
AGGACCAACAGCUUGGAUAGUAUUUAGUUA,1.41 ± 0.059,0.0681 ± 0.01
AGGACCUACAGCUUGCAUUGUAUUUAGUUA,0.926 ± 0.04,0.0656 ± 0.015
UCCUCCUACAGCUUGCUAAGUAUUUAGUAA,0.066 ± 0.012,
UCCACCAACAGCUUGCAUAGUAUUUAGUUA,1.06 ± 0.037,0.0618 ± 0.011
UCGACCUACAGCGUGCAUAGUAUUUAGUUA,1.73 ± 0.072,0.0576 ± 0.0085
UCGACCUACAGCUUGCAUAGUAAUUAGUUA,1.08 ± 0.049,0.0469 ± 0.012
UCCUGGAUGACGCUUGCAUAGUAUUUAGUUA,0.911 ± 0.059,0.0648 ± 0.0085
UCGACCAACAGCAUGCAUAGUAUUUAGUUA,1.33 ± 0.037,0.033 ± 0.0067
UCCACCUACUGCUUGCAUAGUAUUUAGUUA,0.697 ± 0.027,0.0467 ± 0.0067
AGGACCUACAGCGUUGCAUAGUAUUUAGUUA,1.21 ± 0.086,0.0748 ± 0.015
UCGACCUACAGCUUGCAUAGUAUUCUAGUUA,0.882 ± 0.094,0.0316 ± 0.0072
ACGACCUACAGCUUGCUUAGUAUUUAGUUA,1.57 ± 0.074,0.0527 ± 0.013
AGCAGCUACAGCUUGCAUAGUAUUUAGUUA,1.37 ± 0.067,0.079 ± 0.016
UGGACUACAGCUUGCAUAGUAUUUAGUUA,1.34 ± 0.053,0.0823 ± 0.013
AGGACCUACAGCUUGCUUAGUAUAUAGUUA,0.762 ± 0.071,0.0291 ± 0.0082
UGGACCUUCAGCUUGCAUAGUAUUUAGUAA,1.07 ± 0.064,0.0524 ± 0.011
AGGACCUACACGAUGCAUAGUAUUUACAAA,0.19 ± 0.025,
UGGACCUACAGCUUGACAUAGUAUUUAGUUA,0.986 ± 0.1,0.00706 ± 0.0031

Sequence,pre-steady-state target cleavage rate [1],pre-steady-state target cleavage rate [2]
UGGACCUACAGCAAGCAUAGUAUUUAGUAA,0.898 ± 0.11,0.0053 ± 0.0019
UCCUCCUACAGCUUGGCAUAGUAUUUAGUUA,0.831 ± 0.11,0.0114 ± 0.0021
AGGACCUACAGCUGGCAUAGUAUUUAGUUA,1.29 ± 0.057,0.0579 ± 0.011
UCGACCUACAGCUUGGUUAGUAUUUAGUAA,0.72 ± 0.061,0.00525 ± 0.002
UCCUGGAACAGCUAGCAUAGAAUUUAGUUA,0.209 ± 0.02,0.0115 ± 0.0043
UCCACCAACUGCUUGCAUAGUAUUUAGUUA,0.828 ± 0.036,0.0532 ± 0.0097
AGGACCUACAGGAAGCAUAGUAUUUAGUUA,0.977 ± 0.08,0.0104 ± 0.0029
AGAACCUACAGCUUGCAUAGUAUUUAGUUA,1.43 ± 0.047,0.0851 ± 0.013
UCGACCUACAGCUUGCAUGUAUUUAGUUA,0.479 ± 0.05,0.00292 ± 0.0025
UCGACCUACUGCUUGCAAAGUAUUUAGUUA,1.33 ± 0.037,0.051 ± 0.01
UCCUCCUACAGCUUGCAAAGUUUUUAGUUA,0.352 ± 0.029,0.0137 ± 0.0033
UCCUGCUACAGCUUGCUUAGUAUAUAGUUA,0.404 ± 0.038,0.0128 ± 0.0044
UCCUGCUUCAGCUUGCAUAGUAAUUAGUUA,0.823 ± 0.043,0.0173 ± 0.0042
UCCUGCUACAGCUUGCAUUGAAUUUAGUUA,0.168 ± 0.012,0.00991 ± 0.0044
UCCUGCUACAGCCUGCAUAGUAUUUAGUUA,0.976 ± 0.05,0.0598 ± 0.011
AGGACCUACAGCUUGCAUAGAUAUUUAGUUA,0.143 ± 0.048,
UGGACCUACAGCUUGCAAAGUAUUUAGUAA,1.13 ± 0.074,0.0219 ± 0.006
UGGACACUACAGCUUGCAUAGUAUUUAGUUA,1.04 ± 0.063,0.0643 ± 0.0081
UCGACCUACAGCCUUGCAUAGUAUUUAGUUA,1.28 ± 0.046,0.0668 ± 0.014
